FMDV antiviral: blocks foot and mouth disease virus; FMDV antiviral cell-based qHTS; Potency, µM (top dose mostly 57.9 µM), without a hit: at the top dose activity change, negative = inhibition, most hits filed as inhibitors; hit rate 1.2% among 410,000; calls by dose curve; tested in HEK293T cells; note: read-out not given here; potency is the fitted concentration of half-maximal effect; nearly all actives have a fitted effect of over 45% in size
HCMV inh: human cytomegalovirus inhibition; hit rate 4.5% among 410,000; AID 1259415; HFF cells, HCMV-luciferase reporter, 72 h; active compounds read low; activity change, negative = inhibition, % at 57.5 µM; in the data active = activity change below about -60%; inconclusive = no clear call, values can overlap the other calls; inactive = above about -39%
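Screen run at 2 compound doses on HFFs infected with reporter HCMV, MOI 1 PFU/cell. Luciferase activity from cell lysates at 72 h post infection gave inhibition relative to buffer-only and Salinomycin wells.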
HCV inhibitor: inhibitors of hepatitis C virus infection. Potency, µM (series often up to 41.8 µM), without a hit: at the highest dose activity change, negative = inhibition, usual class: inhibitors. Huh7.5.1 HCVcc-Cre infection, luciferase reporter, 44 h. hit rate 3.4% among 340,000; active = well fitted inhibition curve with a large enough effect; inconclusive = small, poorly fitted or top-dose-only effect, or another doubt; inactive = no such curve, though single readings can be large or run the other way; note: potency is the fitted concentration of half-maximal effect
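Reporter virus HCVcc-Cre (~0.5 moi) infects cells exposed to compound; seeding density 1,000 cells/well with 4 h settling beforehand. Luminescence, 15 sec read, taken 44 h post-infection following a 15 min RT substrate incubation.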
MARV entry inh: inhibitors of Marburg virus binding or cell entry; Marburg virus pseudotyped entry inhibition, cell reporter; Potency, µM (titrated, usually from 37.8 µM), for inactives: at the highest dose activity change, negative = inhibition, actives largely listed as inhibitors; hit rate 1.8% among 300,000; AID 540276; calls by dose curve; tested in HEK293 cells; note: potency is the fitted concentration of half-maximal effect
Lassa entry inh: inhibitors of Lassa virus binding or cell entry | Lassa virus pseudotype entry inhibition, cell reporter | Potency, µM (top dose mostly 37.9 µM), without a hit: top-dose activity change, negative = inhibition, most hits filed as inhibitors | hit rate 1.2% among 300,000; calls by dose curve; tested in HEK293 cells; note: potency is the fitted concentration of half-maximal effect; nearly all actives have a fitted effect of over 50% in size
* = called active by the depositor; [ ] = another dose, or the depositor's remark. An excerpt weighted towards active compounds, which were near 7.9% of everything screened. % is set by controls: 0 for no effect and ±100 for the full control effect.

What do the screens show for `CN1/C(=C\C=C(C#N)C#N)C(C)(C)c2ccccc21`?
FMDV antiviral: -20%; HCMV inh: -3; HCV inhibitor: 5%

What do the screens show for `CC1CN(S(=O)(=O)c2csc(C(=O)Nc3ccccc3)c2)CC(C)O1` (stereo not given)?
FMDV antiviral: -28%; HCMV inh: -60*; MARV entry inh: inconclusive; Lassa entry inh: inconclusive

What do the screens show for `Cc1ccc2nc(-c3ccc(O)cc3)oc2c1`?
FMDV antiviral: 13µM*; HCMV inh: 92; HCV inhibitor: 4%; MARV entry inh: 5.6µM*; Lassa entry inh: inconclusive

Results for CN(CCO)C(=O)c1cn(C2CCCN(Cc3ccc4ccccc4c3)C2)nn1 (stereo not given) ?
FMDV antiviral: -22%

Results for COC(=O)C1=C(C)NC(C)=C(C(=O)OC)C1c1ccc2ccccc2n1 ?
FMDV antiviral: -21%; HCMV inh: 63; HCV inhibitor: 22%; MARV entry inh: inconclusive; Lassa entry inh: -8%

Results for C[C@H]1CN([C@@H](C)CO)C(=O)CCCn2cc(nn2)CO[C@@H]1CN(C)C(=O)Nc1cccc(Oc2ccccn2)c1 ?
FMDV antiviral: -8%; HCMV inh: -6

What do the screens show for `CCN(CC)S(=O)(=O)c1ccc(NC(=O)c2ccc(Cl)nc2)cc1`?
FMDV antiviral: -27%; HCMV inh: -62*; HCV inhibitor: -22%; MARV entry inh: 0%[46.1 µM]; Lassa entry inh: 8%

What do the screens show for `COc1ccc(/C=C2/CCc3ccccc3C2=O)cc1OC`?
FMDV antiviral: -1%; HCMV inh: inconclusive; HCV inhibitor: inconclusive; MARV entry inh: -22%; Lassa entry inh: inconclusive

Results for CCOC(=O)NN=C1C[C@@H](O)[C@@H](O)[C@@H]2[C@H]3C(=O)N(Cc4ccc5c(c4)OCO5)C(=O)[C@@H]3CC[C@@H]12 ?
MARV entry inh: -2%[14.2 µM]

How did CCn1c(C)nc2cc(C(=O)NNC(=S)Nc3ccccc3)ccc21 do in these assays?
FMDV antiviral: 2%; HCMV inh: inconclusive; HCV inhibitor: 0%; MARV entry inh: inconclusive; Lassa entry inh: 4.5µM*

What do the screens show for `Cc1ccc(C)c(Sc2ccc(NC(=O)CCl)cc2)c1`?
FMDV antiviral: 20µM*; HCMV inh: 8; HCV inhibitor: inconclusive; MARV entry inh: inconclusive; Lassa entry inh: inconclusive

Results for COc1cc(N=Nc2cccc(S(N)(=O)=O)c2)c2ccccc2c1N ?
FMDV antiviral: inconclusive; HCMV inh: -66*; HCV inhibitor: inconclusive; MARV entry inh: 9%[46.1 µM]; Lassa entry inh: -4%[46.1 µM]

What do the screens show for `CN(c1ccccc1)c1nc(N)c([N+](=O)[O-])c(NCc2ccccc2)n1`?
FMDV antiviral: inconclusive; HCMV inh: -23; HCV inhibitor: inconclusive; MARV entry inh: -5%; Lassa entry inh: 1%

Results for O=C(c1ccc2c(c1)N(Cc1ccccc1)C(=O)c1ccccc1S2=O)N1CCC(Cc2ccccc2)CC1 (stereo not given) ?
FMDV antiviral: inconclusive; HCMV inh: -76*; MARV entry inh: inconclusive; Lassa entry inh: inconclusive

Results for CCOc1cc(-c2ccc(OC(=O)c3ccc(C)cc3)c(OC)c2)cc(=O)c2c(C)oc(C)c12 ?
FMDV antiviral: 25µM*; HCMV inh: 106; MARV entry inh: 21%[46.1 µM]; Lassa entry inh: 6%[46.1 µM]

How did CCS(=O)(=O)c1ncc(N(Cc2ccccc2)Cc2ccco2)c(C(=O)Nc2ccc(C)c(C)c2)n1 do in these assays?
FMDV antiviral: -7%; HCMV inh: -11; MARV entry inh: inconclusive; Lassa entry inh: inconclusive

How did COc1cc(C(C)=O)ccc1OCC(O)CN1CCN(c2cc(C)cc(C)c2)CC1 (stereo not given) do in these assays?
FMDV antiviral: -30%; HCMV inh: 12; HCV inhibitor: 13µM*

How did CN=C(c1ccc(C)cc1)n1c(=S)nc(-c2ccc(C)cc2)n(C)c1=S do in these assays?
FMDV antiviral: -6%; HCMV inh: 15; HCV inhibitor: -9%; MARV entry inh: -14%[46.1 µM]; Lassa entry inh: 17%

Results for Cc1ccc2nc(SCC(=O)N3CCC4(CC3)CC4C(=O)Nc3ccc(F)c(F)c3)[nH]c2c1 (stereo not given) ?
FMDV antiviral: -4%

What do the screens show for `COc1ccc(S(=O)(=O)Nc2ccccc2C(=O)Nc2nc(-c3ccc(F)cc3)cs2)cc1OC`?
FMDV antiviral: -16%; HCMV inh: -76*; HCV inhibitor: inconclusive; MARV entry inh: inconclusive; Lassa entry inh: 11µM*

How did CCCCC(=O)Nc1ccc(C2C(=O)c3ccccc3C2=O)cc1 do in these assays?
FMDV antiviral: inconclusive; HCMV inh: 55; HCV inhibitor: 10µM*; MARV entry inh: -6%; Lassa entry inh: inconclusive

How did O=C1c2[nH]nc(-c3ccccc3O)c2C(c2ccccc2)N1Cc1ccco1 (stereo not given) do in these assays?
FMDV antiviral: -23%; HCMV inh: 41; HCV inhibitor: -18%; MARV entry inh: inconclusive; Lassa entry inh: 1.5µM*

How did CC(C)CCn1c(=O)c(C(=O)Nc2ccccc2S(N)(=O)=O)c(O)c2ccccc21 do in these assays?
FMDV antiviral: -4%; HCMV inh: -97*; HCV inhibitor: inconclusive; MARV entry inh: inconclusive; Lassa entry inh: inconclusive

Results for CC(=O)Nc1cccc(NC(=O)/C=C/c2ccc(S(=O)(=O)N3CCOCC3)cc2)c1 ?
FMDV antiviral: -28%; HCMV inh: 36; HCV inhibitor: -22%; MARV entry inh: inconclusive; Lassa entry inh: 1%

How did CN(C)CCNC(=O)c1cccc(-c2cnc3c(NC=O)cc(-c4cc(F)c(F)c(F)c4)cn23)c1 do in these assays?
FMDV antiviral: -6%; HCMV inh: -76*

How did COc1ccc(C(=O)C[n+]2ccc3c(c2)nc(-c2ccc(OC)cc2OC)n3C)cc1 do in these assays?
FMDV antiviral: -22%; HCMV inh: -99*; HCV inhibitor: 15%; MARV entry inh: 11%; Lassa entry inh: 10%

What do the screens show for `C[C@@]12C(C[C@H](O)[C@@]34C[C@@H](CCC13)[C@@H](CO)C4=O)[C@](C)(C(=O)O)CC[C@@H]2O` (stereo not given in full)?
FMDV antiviral: -22%; HCMV inh: -8

How did C=CCNc1ncnc2c1[nH]c1ccccc12 do in these assays?
FMDV antiviral: inconclusive; HCMV inh: -9; HCV inhibitor: 11µM*; MARV entry inh: -24%; Lassa entry inh: -13%

Results for CCOC(=O)C1=C(C)N(C[C@@H]2CC[C@@H](Cc3ccc(-c4ccccc4)cc3)O2)C(=O)NC1C1CC1 (stereo not given in full) ?
FMDV antiviral: -5%; HCMV inh: -20; HCV inhibitor: inconclusive

What do the screens show for `CCCn1c(SCC(=O)N2CCCc3ccccc32)nc2c1c(=O)n(C)c(=O)n2C`?
FMDV antiviral: -3%; HCMV inh: -2; HCV inhibitor: -24%; MARV entry inh: -26%; Lassa entry inh: -24%

Results for COc1ccccc1C(=O)Nc1ccnn1C1CCN(Cc2cnc(N(C)C)s2)CC1 ?
FMDV antiviral: -6%; HCMV inh: 31; HCV inhibitor: -16%; MARV entry inh: 4%[46.1 µM]; Lassa entry inh: 3%[46.1 µM]

Results for COc1ccc2c(c1)c1nc3n(c(=O)c1n2CC(=O)Nc1cc(C)[nH]n1)CCS3 ?
HCMV inh: -85*

What do the screens show for `O=C(CN1C(=O)NC2(CCCCC2)C1=O)N1CCN(S(=O)(=O)c2cccc([N+](=O)[O-])c2)CC1`?
FMDV antiviral: -24%; HCMV inh: 0; HCV inhibitor: -12%; MARV entry inh: 17%; Lassa entry inh: inconclusive

Results for CCN1CCN(C(=O)c2cnn(-c3cccc(Cl)c3)c2C2CCN(C(=O)OC(C)(C)C)CC2)CC1 ?
FMDV antiviral: -13%; HCMV inh: 8; Lassa entry inh: 7.1µM*

How did O=C(NCc1ccccc1)C(c1ccc(-c2ccccc2)cc1)n1c(=O)c(-c2cc3ccccc3[nH]2)nc2ccccc21 (stereo not given) do in these assays?
FMDV antiviral: 4%; HCMV inh: 43

Screening results as filed in PubChem.
